Compounds without any hit were thinned out: in the full panel of roughly 79,000, 15% have a hit. Unmarked numbers belong to inactive results. Calls of active or inactive are those of the source. No stated cut-off is given here; in the data, active means growth inhibition above about 70%; inactive means the rest.
experiment: NCI Yeast Anticancer Drug Screen. Data for the rad50 strain (AID 155);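 further: 0% = growth of vehicle-only cultures of the same strain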; conditions: S. cerevisiae rad50 strain growth inhibition; at 50.0 µM; stronger effect = higher value
How it was run: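 Readout: growth inhibition relative to vehicle-treated cultures. Compound exposure was carried out in a genetically defined yeast strain deficient in DNA damage repair.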

Row | SMILES | growth inhibition
1 | O=S(=O)(Oc1ccc(OS(=O)(=O)c2ccccc2)cc1)c1ccccc1 | -8.8%
2 | Nc1cccc2c1C(=O)OC2=O | -6.6%
3 | CCC(C(=O)c1ccccc1)c1cccc2c1N(C(C)=O)CC2 (stereo not given) | 0.05%
4 | COc1ccc(OC)c(NC(=O)c2ccc(Cl)c(Cl)c2)c1 | -0.5%
5 | CCCCCCCCCCCCCCCCS(=O)(=O)N/N=c1\cc(-c2ccccc2Cl)c2ccccc2n1C | -0.15%
6 | C=CC1CC(NC(=O)OC)C(=O)O1 (stereo not given) | 1.05%
7 | CC1(C)C(CC(=O)O)CC1C(=O)O (stereo not given) | 10.4%
8 | Cc1cc(N)ccc1N=Nc1ccc(S(=O)(=O)CCOS(=O)(=O)O)cc1 | 10.9%
9 | Oc1ccc(C2SCc3nc4ccccc4n32)cc1 (stereo not given) | -7.85%
10 | C/C(N)=C\c1nc(=O)ccs1 | 10.9%
11 | C#[N+]CCOP(=O)(OCC1OC(n2cc(C)c(=O)[nH]c2=O)CC1N=[N+]=[N-])O[C@H]1CC[C@@]2(C)C(=CC[C@H]3[C@@H]4CC[C@H](C(C)/C=C/C(CC)C(C)C)[C@@]4(C)CC[C@@H]32)C1 (stereo not given in full) | -32.3%
12 | O=C(O)c1ccc(O)cc1 | 14.3%
13 | O=C1c2cccc3c([N+](=O)[O-])ccc(c23)C(=O)N1CC1CCCO1 (stereo not given) | 71.3% (active)
14 | COC(=O)C(C(C)C(C)[N+](=O)[O-])=P(c1ccccc1)(c1ccccc1)c1ccccc1 (stereo not given) | 41.7%
15 | CC(=O)OC(C)C1CCCC1OC(C)=O (stereo not given) | -3.95%
16 | O=Cc1ccnc2c(Cl)cccc12 | 16.4%
17 | CCOC(=O)c1ccc(NC(=S)NC(=O)c2cccc([N+](=O)[O-])c2)cc1 | -3.15%
18 | CCN(CC)S(=O)(=O)Nc1c(C)n(C)n(-c2ccccc2)c1=O | -5.6%
19 | Cc1cc(S(=O)(=O)Nc2n[nH]c(Nc3ccccc3)n2)c(S)cc1Cl | -3.5%
20 | N#CC(C#N)=NNc1ccc2cn[nH]c2c1 | -11.1%

Row | SMILES | growth inhibition
21 | COC(=O)C1CCC(/C(C#N)=C2/CCC(C(=O)OC)[N-]2)=N1.COC(=O)C1CCC(/C(C#N)=C2/CCC(C(=O)OC)[N-]2)=N1.[Cu+2] (stereo not given) | -13.8%
22 | CCOC(=O)CN1C(=O)C(=O)N(c2ccc(OC)c3ccccc23)C1=O | -46.1%
23 | CCOC(=O)COC(=O)C1C(C(N)=O)N(CC(=O)OCC)CCN1CC(=O)OCC (stereo not given) | 1.85%
24 | Cc1nc(=S)[nH][nH]1 | -0.75%
25 | CNC(=O)OCc1nc(SSC(C)(C)C)n(C)c1COC(=O)NC | 2.65%
26 | COc1cccc2c1C(=O)C1(O)CCCCC21 (stereo not given) | -55.8%
27 | CC1(C)C(O)C(C)(C)C1O (stereo not given) | 17.1%
28 | CCNC1=C(Cl)C(=O)c2ccccc2C1=O | -11.9%
29 | Cc1sc2ccnc(C)c2c1S(=O)(=O)O | 5.3%
30 | COC(=O)c1ccc(/C=C(\c2ccc([N+](=O)[O-])o2)S(=O)(=O)c2ccc(NC(C)=O)cc2)o1 | 84.7% (active)
31 | CC(=O)Nc1ccc(S(=O)(=O)Oc2noc3ccccc23)cc1 | 9.8%
32 | CC(C)(S(=O)(=O)Oc1ccccc1)S(=O)(=O)Oc1ccccc1 | 1.6%
33 | CC(=O)Nc1cc(C)c(C)cc1[N+](=O)[O-] | -2.5%
34 | CCNC(=O)NC(=O)C(C)(C)Oc1ccc(Cl)cc1 | -8.4%
35 | C=C1CC[N+]2(CCCCCC)CCCC12 (stereo not given) | 2.5%
36 | COc1cc2c(cc1OC)C(C#N)(C(c1ccccc1)c1ccccc1)N(C(=O)c1ccccc1)C=C2 (stereo not given) | 16.9%
37 | O=C(O)c1ccc2c(c1)CC1(C2)Cc2ccccc2C1=O (stereo not given) | -16.4%
38 | Cc1cnn(-c2ccccc2)[n+]1[O-] | 0.65%
39 | O=C(c1ccc(O)cc1)C1N=NCC1c1ccccc1 (stereo not given) | -15.8%
40 | CC1=CC(=O)C(CN(C)C)(CN(C)C)C(C)(C)C1 | 4.85%

experiment: NCI Yeast Anticancer Drug Screen. Data for the mec2-1 strain (AID 157); conditions: S. cerevisiae mec2-1 strain, at 50.0 µM, stronger effect = higher value
How it was run: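 Strain: mec2-1 (DNA repair/cell cycle alteration). Compound exposure, then growth measured; inhibition expressed relative to vehicle.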

Row | SMILES | growth inhibition
41 | O=S(=O)(Oc1ccc(OS(=O)(=O)c2ccccc2)cc1)c1ccccc1 | 1%
42 | Nc1cccc2c1C(=O)OC2=O | -6.2%
43 | CCC(C(=O)c1ccccc1)c1cccc2c1N(C(C)=O)CC2 (stereo not given) | 6.9%
44 | COc1ccc(OC)c(NC(=O)c2ccc(Cl)c(Cl)c2)c1 | 14.3%
45 | CCCCCCCCCCCCCCCCS(=O)(=O)N/N=c1\cc(-c2ccccc2Cl)c2ccccc2n1C | -16.9%
46 | C=CC1CC(NC(=O)OC)C(=O)O1 (stereo not given) | 5.2%
47 | CC1(C)C(CC(=O)O)CC1C(=O)O (stereo not given) | -0.7%
48 | Cc1cc(N)ccc1N=Nc1ccc(S(=O)(=O)CCOS(=O)(=O)O)cc1 | -7.5%
49 | Oc1ccc(C2SCc3nc4ccccc4n32)cc1 (stereo not given) | -17.9%
50 | C/C(N)=C\c1nc(=O)ccs1 | 11.8%
51 | C#[N+]CCOP(=O)(OCC1OC(n2cc(C)c(=O)[nH]c2=O)CC1N=[N+]=[N-])O[C@H]1CC[C@@]2(C)C(=CC[C@H]3[C@@H]4CC[C@H](C(C)/C=C/C(CC)C(C)C)[C@@]4(C)CC[C@@H]32)C1 (stereo not given in full) | -14.4%
52 | O=C(O)c1ccc(O)cc1 | 44.7%
53 | O=C1c2cccc3c([N+](=O)[O-])ccc(c23)C(=O)N1CC1CCCO1 (stereo not given) | 51%
54 | COC(=O)C(C(C)C(C)[N+](=O)[O-])=P(c1ccccc1)(c1ccccc1)c1ccccc1 (stereo not given) | 3.4%
55 | CC(=O)OC(C)C1CCCC1OC(C)=O (stereo not given) | 9.2%
56 | O=Cc1ccnc2c(Cl)cccc12 | 22.8%
57 | CCOC(=O)c1ccc(NC(=S)NC(=O)c2cccc([N+](=O)[O-])c2)cc1 | 6.55%
58 | CCN(CC)S(=O)(=O)Nc1c(C)n(C)n(-c2ccccc2)c1=O | -17.2%
59 | Cc1cc(S(=O)(=O)Nc2n[nH]c(Nc3ccccc3)n2)c(S)cc1Cl | 9%
60 | N#CC(C#N)=NNc1ccc2cn[nH]c2c1 | 28.2%

Row | SMILES | growth inhibition
61 | COC(=O)C1CCC(/C(C#N)=C2/CCC(C(=O)OC)[N-]2)=N1.COC(=O)C1CCC(/C(C#N)=C2/CCC(C(=O)OC)[N-]2)=N1.[Cu+2] (stereo not given) | -24.2%
62 | CCOC(=O)CN1C(=O)C(=O)N(c2ccc(OC)c3ccccc23)C1=O | -17.2%
63 | CCOC(=O)COC(=O)C1C(C(N)=O)N(CC(=O)OCC)CCN1CC(=O)OCC (stereo not given) | 1.9%
64 | Cc1nc(=S)[nH][nH]1 | 16.9%
65 | CNC(=O)OCc1nc(SSC(C)(C)C)n(C)c1COC(=O)NC | -1.5%
66 | COc1cccc2c1C(=O)C1(O)CCCCC21 (stereo not given) | -41.6%
67 | CC1(C)C(O)C(C)(C)C1O (stereo not given) | -17.6%
68 | CCNC1=C(Cl)C(=O)c2ccccc2C1=O | -9.8%
69 | Cc1sc2ccnc(C)c2c1S(=O)(=O)O | 9.95%
70 | COC(=O)c1ccc(/C=C(\c2ccc([N+](=O)[O-])o2)S(=O)(=O)c2ccc(NC(C)=O)cc2)o1 | 66%
71 | CC(=O)Nc1ccc(S(=O)(=O)Oc2noc3ccccc23)cc1 | 3.45%
72 | CC(C)(S(=O)(=O)Oc1ccccc1)S(=O)(=O)Oc1ccccc1 | 9.95%
73 | CC(=O)Nc1cc(C)c(C)cc1[N+](=O)[O-] | -16.6%
74 | CCNC(=O)NC(=O)C(C)(C)Oc1ccc(Cl)cc1 | 10.4%
75 | C=C1CC[N+]2(CCCCCC)CCCC12 (stereo not given) | 27.4%
76 | COc1cc2c(cc1OC)C(C#N)(C(c1ccccc1)c1ccccc1)N(C(=O)c1ccccc1)C=C2 (stereo not given) | 3.45%
77 | O=C(O)c1ccc2c(c1)CC1(C2)Cc2ccccc2C1=O (stereo not given) | -4.9%
78 | Cc1cnn(-c2ccccc2)[n+]1[O-] | 11.5%
79 | O=C(c1ccc(O)cc1)C1N=NCC1c1ccccc1 (stereo not given) | -9.8%
80 | CC1=CC(=O)C(CN(C)C)(CN(C)C)C(C)(C)C1 | 9.35%

— PubChem BioAssay (NCI)
